This experiment has as its target Runt-related transcription factor 1 (Homo sapiens) + Core-binding factor subunit beta (Homo sapiens) (UniProt Q01196+Q13951). Kind of experiment: disruptors of Runt domain/CBFb-SMMHC interaction – biochemical, FRET, Cerulean-Runt, Venus-CBFb-SMMHC, uHTS, primary screen (AID 1434).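 Note: 0% = DMSO wells and 100% = wells with excess untagged CBFb-SMMHC; inhibitors lower the FRET ratio by blocking Runt binding to CBFb-SMMHC.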 As to conditions: Cerulean-Runt/Venus-CBFb-SMMHC FRET ratio 530/480, 1 h, at 20 µM, stronger effect = higher value.

Among all 220,000 compounds or so, about 1,600 (0.73%) were called active.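 Rule for the calls: active = mean inhibition across duplicate retests at 20 µM reaching about 50% (limit read from the data); inactive = the rest, inconclusive results apart.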 The list comes from a sample in which actives are over-represented; it also holds similar structures and randomly drawn compounds.

Drawing on PubChem BioAssay AID1434 (Sanford-Burnham Center for Chemical Genomics, 2008), this text covers inhibition for 26 compounds.

Sequence of Runt-related transcription factor 1 (Homo sapiens) + Core-binding factor subunit beta (Homo sapiens) (Q01196 whole entry, looked up, the tested form may be a part): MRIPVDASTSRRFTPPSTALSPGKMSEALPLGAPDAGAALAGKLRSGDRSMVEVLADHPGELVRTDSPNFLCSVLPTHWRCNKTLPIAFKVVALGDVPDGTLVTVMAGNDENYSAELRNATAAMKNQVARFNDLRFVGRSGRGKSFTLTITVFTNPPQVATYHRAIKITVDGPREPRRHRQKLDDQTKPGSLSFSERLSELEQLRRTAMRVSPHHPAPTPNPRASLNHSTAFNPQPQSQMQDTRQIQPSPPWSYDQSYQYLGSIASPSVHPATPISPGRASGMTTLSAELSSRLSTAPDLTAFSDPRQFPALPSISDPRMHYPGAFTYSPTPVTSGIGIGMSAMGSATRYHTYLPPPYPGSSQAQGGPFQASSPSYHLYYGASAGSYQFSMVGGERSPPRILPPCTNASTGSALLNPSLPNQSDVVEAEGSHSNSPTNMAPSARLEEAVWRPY
Sequence of Runt-related transcription factor 1 (Homo sapiens) + Core-binding factor subunit beta (Homo sapiens) (Q13951 whole entry, looked up, the tested form may be a part): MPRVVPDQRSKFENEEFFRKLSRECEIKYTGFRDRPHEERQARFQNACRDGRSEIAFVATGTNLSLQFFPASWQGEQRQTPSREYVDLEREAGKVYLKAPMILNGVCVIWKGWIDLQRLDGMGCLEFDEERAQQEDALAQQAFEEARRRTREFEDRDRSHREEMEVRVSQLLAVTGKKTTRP

The term inhibition denotes the relative decrease from the control value, in per cent. As to `COc1ccc(NC(=O)C(Br)C(C)C)cc1` (stereo unspecified), the inhibition was 2.9% (inactive).
`O=[N+]([O-])c1ccc2c(c1)C(N1CCOCC1)/C(=C/C1(O)CCCCC1)O2` (stereo unspecified): the inhibition is -4.2% (inactive).
With `CCCCN(C(=O)/C=C/c1ccco1)c1c(N)n(CC(C)C)c(=O)[nH]c1=O`, the inhibition is 8.5% (inactive).
Take `CCc1ccc(NC(=O)Nc2ccncc2)cc1`: the inhibition is -0.3% (inactive).
On to `O=c1[nH]c2ccccc2n2c(-c3ccccc3)nnc12`, for which the inhibition is 67.5% (active). The inhibition (retest duplicate average) stood at 61.3%.
For `CC(=O)COc1ccc2c(-c3ccccc3)cc(=O)oc2c1`, the inhibition was 3.8% (inactive).
The same measure, in the same setting: then `CCN1CC=C2C(C#N)=C(N)C(C#N)(C#N)[C@H](c3ccoc3)[C@H]2C1`, with -20.7% (inactive); and `O=C(CSc1nc2ccccc2o1)N/N=C/c1ccccc1C(=O)O`, with 0.7% (inactive).
`Cc1ccc(-n2c(=O)c(C#N)cc3c(=O)n4ccccc4nc32)cc1C`: the inhibition is 58.7% (active). Where the note is “retest duplicate average”, the inhibition is 72.9%.
Turning to `Cc1c(Cc2ccccc2)c(=O)oc2cc(OCC(N)=O)ccc12`, the inhibition is 2.5% (inactive).
Consider `CCOC(=O)c1cc2c(=O)n3ccccc3nc2n(CC(C)C)c1=NC(=O)c1c(-c2c(F)cccc2Cl)noc1C`, for which the inhibition is 81% (active). Further, under “retest duplicate average”, the inhibition was 58.3%.
For the compound `COc1ccccc1/C=C/C1=NC(=C\N(C)C)/C(=O)O1`, the inhibition was 89.1% (active). The inhibition (retest duplicate average) is 91.9%.
As for `COCCCn1c(CCC(=O)O)ccc1-c1ccc(F)cc1`, the inhibition was 26.6% (inactive).
For `CCOc1ccccc1C1C(C(=O)OC)=CN(C)C=C1C(=O)OC`, the inhibition is 42% (inactive).
Take `Cc1ccc(C(=O)OC(C)CN2CCOCC2)cc1` (stereo unspecified): the inhibition is -0.1% (inactive).
With `O=C(CCc1ccccc1)Nc1ccc(NC(=O)C2CCCCC2)nc1`, the inhibition was -1% (inactive).
Consider `CCCc1cc(=O)[nH]c(SCc2cc(=O)oc3c(C)c(C)ccc23)n1`, for which the inhibition is 1.9% (inactive).
For `COc1cc(C(=O)N2C(=O)c3cccc(N)c3C2=O)cc(OC)c1OC`, the inhibition was 87.1% (active). Also, the inhibition (retest duplicate average) is 51.3%.
Turning to `O=C1OC(/C=C/c2ccccc2)=NC/1=C/c1ccco1`, the inhibition was -22.3% (inactive).
`Cc1ccc(C2Nc3ccccc3C(=O)N2CCN2CCNC2=O)cc1` (stereo unspecified): the inhibition is 2.4% (inactive).
In the case of `Cc1cc(C#N)c(SCC(N)=O)nc1-c1ccc(F)cc1`, the inhibition is 14.7% (inactive).
For the compound `Cc1[nH]c2ccccc2c1/C=N/NC(=O)CNC(=O)c1ccc2c(c1)OCO2`, the inhibition is 1.7% (inactive).
In the case of `Cc1ccc2nc(COc3ccc(N(C)S(=O)(=O)c4ccccc4)cc3)cc(=O)n2c1`, the inhibition is 7.6% (inactive).
Take `C=CCCN(Cc1ccccc1)S(=O)(=O)c1ccccc1Br`: the inhibition is -2.3% (inactive).
Turning to `CN(C)c1nc(N)nc(Cn2nnc(-c3ccc(C(F)(F)F)cc3)n2)n1`, the inhibition is 1.3% (inactive).
Same read-out and setting: then `CCOC(=O)c1cc2n(c1N)-c1ccccc1C2=O`, with 2.2% (inactive).
